Data on two molecules can be found in the supplement of paper PMC8728848.

The full list was thinned out, with the strongest signals kept by preference.

What all share (experiment): glycan array binding signal (z-score within array); higher = stronger binding
What all share (conditions): glycan notation: IUPAC condensed, linker removed

The target of assay [1] is Neu5Gc(a2-3)Gal(b1-3)GlcNAc. The essentials: (§1)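 Negative Z-scores can be read as non-binding. The Z-score is calculated within each array and then averaged across arrays of one protein sequence at different concentrations or buffers and across linkers. Arrays, 3228 in all, were curated from the Consortium for Functional Glycomics database and kept only where the protein sequence was available.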

Assay [2] addresses Fuc(a1-2)Gal(b1-3)GalNAc(b1-3)Gal(a1-4)Gal(b1-4)Glc. The essentials: as §1
In assay [3] the target is Fuc(a1-2)Gal(b1-4)GlcNAc(b1-2)Man(a1-3)[Fuc(a1-2)Gal(b1-4)GlcNAc(b1-2)Man(a1-6)]Man(b1-4)GlcNAc(b1-4)[Fuc(a1-6)]GlcNAc. The method, boiled down: as §1
Assay [4] concerns the target Fuc(a1-2)Gal(b1-4)[Fuc(a1-3)]GlcNAc(b1-2)[Fuc(a1-2)Gal(b1-4)[Fuc(a1-3)]GlcNAc(b1-4)]Man(a1-3)[Fuc(a1-2)Gal(b1-4)[Fuc(a1-3)]GlcNAc(b1-2)Man(a1-6)]Man(b1-4)GlcNAc(b1-4)GlcNAc. The method, boiled down:
as §1

For assay [5], the target named is Fuc(a1-2)Gal(b1-4)[Fuc(a1-3)]GlcNAc(b1-3)Gal(b1-4)[Fuc(a1-3)]GlcNAc. The method, boiled down: as §1
Assay [6] addresses Fuc(a1-2)Gal6S(b1-4)Glc. The method, boiled down:
as §1

For assay [7], the target named is Fuc(a1-2)[Gal(a1-3)]Gal(b1-4)GlcNAc(b1-6)GalNAc. The method, boiled down:
as §1

Assay [8] has as its target Fuc(a1-2)[GalNAc(a1-3)]Gal(b1-3)GalNAc(a1-3)[Fuc(a1-2)]Gal(b1-4)GlcNAc. The essentials: as §1
In assay [9] the target is Gal(a1-4)Gal(b1-4)GlcNAc(b1-2)Man(a1-3)[Gal(a1-4)Gal(b1-4)GlcNAc(b1-2)Man(a1-6)]Man(b1-4)GlcNAc(b1-4)GlcNAc. The method, boiled down:
as §1

Assay [10] addresses Gal(b1-3)GlcNAc(b1-2)Man. The essentials: as §1
Assay [11] concerns the target Gal(b1-3)GlcNAc(b1-2)Man(a1-3)[GlcNAc(b1-4)][Gal(b1-3)GlcNAc(b1-2)Man(a1-6)]Man(b1-4)GlcNAc(b1-4)GlcNAc. The method, boiled down:
as §1

For assay [12], the target named is Gal(b1-3)GlcNAc(b1-2)[Gal(b1-3)GlcNAc(b1-6)]Man(a1-6)[Gal(b1-3)GlcNAc(b1-2)Man(a1-3)]Man(b1-4)GlcNAc(b1-4)GlcNAc. The essentials: as §1
Assay [13] addresses Gal(b1-3)GlcNAc(b1-3)Gal(b1-4)Glc. The essentials: as §1
Assay [14] concerns the target Gal(b1-3)GlcNAc(b1-3)Gal(b1-4)GlcNAc. The method, boiled down: as §1
Assay [15] concerns the target Gal(b1-3)[Fuc(a1-4)]GlcNAc. The method, boiled down: as §1
The target in assay [16] is Gal(b1-4)GlcNAc(b1-2)Man(a1-3)[GlcNAc(b1-2)Man(a1-6)]Man(b1-4)GlcNAc(b1-4)GlcNAc. The essentials: as §1
The target of assay [17] is Gal(b1-4)GlcNAc(b1-2)Man(a1-3)[GlcNAc(b1-4)][Gal(b1-4)GlcNAc(b1-2)Man(a1-6)]Man(b1-4)GlcNAc(b1-4)GlcNAc. The essentials:
as §1

The target in assay [18] is Gal(b1-4)GlcNAc(b1-2)Man(a1-3)[Man(a1-6)]Man(b1-4)GlcNAc(b1-4)GlcNAc. The essentials:
as §1

The target of assay [19] is Gal(b1-4)GlcNAc(b1-2)[Gal(b1-4)GlcNAc(b1-4)]Man(a1-3)[Gal(b1-4)GlcNAc(b1-2)[Gal(b1-4)GlcNAc(b1-6)]Man(a1-6)]Man(b1-4)GlcNAc(b1-4)GlcNAc. The method, boiled down: as §1
Assay [20] deals with Gal(b1-4)GlcNAc(b1-3)Gal(b1-4)GlcNAc(b1-2)[Gal(b1-4)GlcNAc(b1-3)Gal(b1-4)GlcNAc(b1-6)]Man(a1-6)[Gal(b1-4)GlcNAc(b1-3)Gal(b1-4)GlcNAc(b1-2)Man(a1-3)]Man(b1-4)GlcNAc(b1-4)GlcNAc. The method, boiled down:
as §1

The target of assay [21] is Gal(b1-4)GlcNAc(b1-3)Gal(b1-4)GlcNAc(b1-3)Gal(b1-4)GlcNAc(b1-3)Gal(b1-4)GlcNAc(b1-2)Man(a1-3)[Gal(b1-4)GlcNAc(b1-3)Gal(b1-4)GlcNAc(b1-3)Gal(b1-4)GlcNAc(b1-3)Gal(b1-4)GlcNAc(b1-2)Man(a1-6)]Man(b1-4)GlcNAc(b1-4)[Fuc(a1-6)]GlcNAc. The essentials:
as §1

Assay [22] concerns the target Gal(b1-4)GlcNAc(b1-3)[GlcNAc(b1-6)]Gal(b1-4)GlcNAc. The essentials:
as §1

In assay [23] the target is Gal3S(b1-3)GlcNAc. The method, boiled down: as §1
Assay [24] concerns the target Gal3S(b1-4)[Fuc(a1-3)]Glc6S. The essentials: as §1
The target of assay [25] is GalNAc6S(b1-4)GlcNAc. The method, boiled down:
as §1

In assay [26] the target is GlcNAc(a1-4)Gal(b1-4)GlcNAc. The essentials: as §1
For assay [27], the target named is GlcNAc(b1-3)Man. The essentials:
as §1

Assay [28] has as its target GlcNAc6S(b1-3)Gal(b1-4)GlcNAc. The essentials:
as §1

Assay [29] has as its target Man(a1-2)Man(a1-3)[Man(a1-2)Man(a1-6)]Man(a1-6)[Man(a1-2)Man(a1-2)Man(a1-3)]Man. The essentials:
as §1

The target in assay [30] is Neu5Ac(a2-3)Gal(b1-3)GalNAc. The method, boiled down: as §1
For assay [31], the target named is Neu5Ac(a2-3)Gal(b1-3)GalNAc(b1-3)Gal(a1-4)Gal(b1-4)Glc. The essentials:
as §1

For assay [32], the target named is Neu5Ac(a2-3)Gal(b1-3)GlcNAc(b1-2)Man(a1-3)[Neu5Ac(a2-3)Gal(b1-3)GlcNAc(b1-2)Man(a1-6)]Man(b1-4)GlcNAc(b1-4)GlcNAc. The method, boiled down:
as §1

Assay [33] deals with Neu5Ac(a2-3)Gal(b1-3)GlcNAc(b1-3)GalNAc. The method, boiled down: as §1
Assay [34] has as its target Neu5Ac(a2-3)Gal(b1-4)GlcNAc(b1-2)Man. The essentials:
as §1

Assay [35] addresses Neu5Ac(a2-3)Gal(b1-4)GlcNAc(b1-2)[Neu5Ac(a2-3)Gal(b1-4)GlcNAc(b1-4)]Man(a1-3)[GlcNAc(b1-4)][Neu5Ac(a2-3)Gal(b1-4)GlcNAc(b1-4)Man(a1-6)]Man(b1-4)GlcNAc(b1-4)GlcNAc. The essentials: as §1
Assay [36] addresses Neu5Ac(a2-3)Gal(b1-4)GlcNAc(b1-3)Gal(b1-4)GlcNAc(b1-3)[Neu5Ac(a2-3)Gal(b1-4)GlcNAc(b1-3)Gal(b1-4)GlcNAc(b1-6)]GalNAc. The method, boiled down:
as §1

Assay [37] addresses Neu5Ac(a2-3)Gal(b1-4)[Fuc(a1-3)]GlcNAc(b1-3)GalNAc. The essentials: as §1
Assay [38] has as its target Neu5Ac(a2-3)Gal6S(b1-4)GlcNAc. The method, boiled down:
as §1

The target in assay [39] is Neu5Ac(a2-6)Gal(b1-4)GlcNAc(b1-2)Man(a1-3)Man(b1-4)GlcNAc(b1-4)GlcNAc. The method, boiled down:
as §1

Assay [40] concerns the target Neu5Ac(a2-6)Gal(b1-4)GlcNAc(b1-3)Gal(b1-3)GlcNAc. The essentials: as §1
Assay [41] has as its target Neu5Ac(a2-6)GlcNAc(b1-4)GlcNAc(b1-4)GlcNAc. The method, boiled down: as §1
For assay [42], the target named is Neu5Gc(a2-3)Gal(b1-4)GlcNAc. The method, boiled down: as §1

B1: Eap (Staphylococcus aureus), A0A7L5PYT7 (protein)
chain: MKFKSLITTTLALGVLASTGANFNNNEAAAAAKPLDKSSSSLHHGYSKVHVPYAITVNGTSQNILSSLTFNKNQNISYKDLEDRVKSVLKSDRGISDIDLRLSKQAKYTVYFKNGTKKVIDLKAGIYTADLINTSEIKAININVDTKKQVEDKKKDKANYQVPYTITVNGTSQNILSNLTFNKNQNISYKDLEDKVKSVLESNRGITDVDLRLSKQAKYTVNFKNGTKKVIDLKSGIYTANLINSSDIKSININVDTKKHIENKAKRNYQVPYSINLNGTSTNILSNLSFSNKPWTNYKNLTSQIKSVLKHDRGISEQDLKYAKKAYYTVYFKNGGKRILQLNSKNYTANLVHAKDVKRIEITVKTGTKAKADRYVPYTIAVNGTSTPILSDLKFTGDPRVGYKDISKKVKSVLKHDRGIGERELKYAKKATYTVHFKNGTKKVININSNISQLNLLYVQDIKKIDIDVKTGTKAKADSYVPYTIAVNGTSTPILSKLKISNKQLISYKYLNDKVKSVLKSERGISDLDLKFAKQAKYTVYFKNGKKQVVNLKSDIFTPNLFSAKDIKKIDIDVKQYTKSKKNK
B1: in assay [1], the “glycan array binding signal (z-score)” value is -0.196.

B2: PfulAvr4 2 (Pseudocercospora fuligena) (protein)
chain: HHHHHHDYKDDDDKAKPIKPFACPPKDFTTTKCQGPVDCLYANPLSCLGYIQCVCDDDACSTATPYAKSCPTGLAWVEKLKRCDGIKKSACPKKMYEGS
With B2, the “glycan array binding signal (z-score)” value is 0.285 in assay [2]; 2.88 in assay [3]; 4.77 in [4]; -0.355 in assay [5]; -0.291 in assay [6]; -0.178 in assay [7]. Also, the “glycan array binding signal (z-score)” value in assay [8] is 3.28; in [9] it was 1.43; in assay [10] it was -0.279; in [11], 8.86; in [12] it was -0.063; in assay [13], 0.144. Moreover, the “glycan array binding signal (z-score)” value in [14] is -0.311; in assay [15], -0.218; in assay [16], -0.331; in [17], -0.216; in [18], 9.66; in assay [19] it was -0.113. Further, the “glycan array binding signal (z-score)” value is 4.76 in assay [20]; -0.233 in assay [21]; 5.97 in [22]; -0.314 in assay [23]; -0.272 in assay [24]; -0.276 in [25]. Further, the “glycan array binding signal (z-score)” value in assay [26] was -0.432; in [27], 4.99; in assay [28], -0.273; in assay [29], -0.359; in assay [30], -0.292; in [31], -0.326. For the same molecule, the “glycan array binding signal (z-score)” value was 7.16 in [32]; -0.01 in assay [33]; 5.08 in assay [34]; -0.253 in [35]; -0.158 in assay [36]; 0.545 in [37]. Besides, the “glycan array binding signal (z-score)” value is -0.482 in assay [38]; -0.224 in assay [39]; -0.344 in [40]; 3.75 in assay [41]; -0.214 in assay [42].
